High-throughput results (PubChem)
FMDV antiviral – blocks foot and mouth disease virus; 1.2% of 410,000 active; Potency, µM (highest dose often 57.9 µM), inactives show at the highest dose activity change, negative = inhibition, most hits filed as inhibitors; AID 1159524; FMDV antiviral cell-based qHTS; calls by dose curve; tested in HEK293T cells; note: read-out not given here; potency is the fitted concentration of half-maximal effect; nearly all actives have a fitted effect of over 45% in size
LASV entry inh – inhibitors of Lassa virus binding or cell entry; AID 540256; 1.2% of 300,000 active; Lassa virus pseudotype entry inhibition, cell reporter; Potency, µM (top dose mostly 37.9 µM), for inactives: at the highest dose activity change, negative = inhibition, hits mostly inhibitors; calls by dose curve; tested in HEK293 cells; note: potency is the fitted concentration of half-maximal effect; nearly all actives have a fitted effect of over 50% in size
Vaccinia Venus – inhibitors of vaccinia virus (Venus reporter); Vaccinia virus Venus reporter expression, fluorescence; Potency, µM (titrated, usually from 36.5 µM), without a hit: at the highest dose activity change, negative = inhibition, usual class: inhibitors; 0.46% of 330,000 active; AID 720580; calls by dose curve; tested in A549 cells; note: potency is the fitted concentration of half-maximal effect; nearly all actives have a fitted effect of over 30% in size
VACV mCherry inh – vaccinia inhibition (mCherry reporter); 0.63% of 310,000 active; AID 720579; Potency, µM (series often up to 36.5 µM), for the others: top-dose activity change, negative = inhibition, most hits filed as inhibitors; Vaccinia virus mCherry reporter infection, fluorescence; calls by dose curve; tested in A549 cells; note: potency is the fitted concentration of half-maximal effect; nearly all actives have a fitted effect of over 35% in size
MARV entry inh – inhibitors of Marburg virus binding or cell entry. Marburg virus pseudotyped entry inhibition, cell reporter. 1.8% of 300,000 active. Potency, µM (highest dose often 37.8 µM), for inactives: top-dose activity change, negative = inhibition, actives largely listed as inhibitors. AID 540276; calls by dose curve; tested in HEK293 cells; note: potency is the fitted concentration of half-maximal effect
HCMV antiviral – blocks human cytomegalovirus replication | HFF cells, HCMV-luciferase reporter, 72 h; active compounds read low | activity change, negative = inhibition, % at 57.5 µM | 4.5% of 410,000 active | AID 1259415; in the data active = activity change below about -60%; inconclusive = no clear call, values can overlap the other calls; inactive = above about -39%
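Inhibition of viral replication was scored as loss of reporter luminescence in HFFs infected with HCMV-luciferase (MOI 1 PFU/cell) for 72 h; compounds tested at 2 doses, normalized to buffer and Salinomycin controls.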
* hit, by the source's call; i = inactive; u = inconclusive; x = not tested or not shown; + = active, no number; ! = a repeat was not active; [ ] = remark or other dose. Shown are actives, neighbours in structure and some others; about 6.5% of the full set was active somewhere. % is set by controls: 0 for no effect and ±100 for the full control effect.

SMILES	FMDV antiviral	LASV entry inh	Vaccinia Venus	VACV mCherry inh	MARV entry inh	HCMV antiviral
CN(CCC#N)C(=O)CSc1nnc(-c2c[nH]c3ccccc23)o1	19%	x	x	x	x	50
CC(C)n1cnc2c(NCc3ccc(S(N)(=O)=O)cc3)nc(NCc3ccc(S(N)(=O)=O)cc3)nc21	-13%	x	0%	-10%	x	11
O=c1[nH]cnc2c1sc1nc(-c3ccccc3)c3c(c12)CCCC3	-8%	1%[46.1 µM]	-7%	i	u	21
O=C1C=CC2C3C(=O)N(c4ccccc4)C(=O)C3C1N2Cc1ccccc1 (stereo not given)	10µM*	25µM*	u	28µM*	u	-78*
CCn1c(/C(C#N)=C/c2ccccc2Cl)nc2ccccc21	-17%	-12%[46.1 µM]	8%	8%	x	-73*
CN(NS(=O)(=O)c1ccccc1)C(=O)c1ccccc1	-15%	0%[46.1 µM]	5%	-19%	-6%[46.1 µM]	-100*
Cc1nn(Cc2ccccc2)c2sc(C(=O)N3CCN(Cc4ccc5c(c4)OCO5)CC3)cc12	32µM*	u	u	x	u	-12
Cc1ccccc1Nc1c(-c2ccc(Cl)cc2)nc2c(C)cccn12	-11%	10%[46.1 µM]	-20%	-24%	u	0
Cc1ccnn1CC(=O)N1CCOc2c(cc(-c3csc4ccccc34)cc2OC2CCOC2)C1 (stereo not given)	0%	x	-2%	-7%	x	x
O=C(NCc1cccc(F)c1)c1cccc(OC2CCN(C(=O)C3CC3)CC2)c1	28µM*	-29%	u	-8%	u	u
COc1cc(=O)n2c(c1C(=O)N(C)Cc1nonc1C)CCN(Cc1cc(C)c(C)cc1C)CC2	-14%	x	-23%	-2%	x	x
CCCCn1c(SCC(=O)N2CCN(c3ccccc3)CC2)nc2ccsc2c1=O	u	26%[14.3 µM]	-24%	-23%	u	x
Cc1ccc(C(=O)N2CCN(c3ccccc3)CC2)cc1S(=O)(=O)N1CCCC1	u	u	-29%	u	u	u
OC1CCC(Nc2nccc3[nH]c(-c4cccc(C(F)(F)F)c4)nc23)CC1 (stereo not given)	x	x	x	x	x	4
COc1ccc(NS(=O)(=O)c2cc(NC(=O)Cc3cccs3)ccc2C)cc1	5%	1.8µM*	2%	-4%	u	-9
Cc1nn(-c2ccccc2)c(C)c1/C=N/n1c(-c2ccc(C(C)(C)C)cc2)n[nH]c1=S	-8%	0.11µM*	-22%	x	-26%	-18
CCCc1cc(=O)n2c(C(=O)Nc3ccc(OCC)cc3)c(C(=O)Nc3ccc(C)cc3)sc2n1	-18%	u	-23%	-18%	17%[46.1 µM]	-84*
CN(C)CCNc1ccc2ncn3c4ccc(O)cc4c(=O)c1c23	u	u	1.1µM*	0.79µM*	u	-93*
COC(=O)c1c(C(=O)OC)c2c3ccccc3cc(-c3ccccc3)n2c1C(=O)OC	x	x	x	x	-23%[14.2 µM]	x
COc1ccc(C2C(=O)N(C3CCCCCC3)CC(=O)N2Cc2ccc(C)cc2)cc1OC (stereo not given)	-18%	-26%[46.1 µM]	-7%	-1%	x	-26
CCCC(=O)N(Cc1cc(=O)[nH]c2ccccc12)c1ccccc1C	-10%	u	-8%	-8%	u	-73*
Cc1ccc(S(=O)(=O)Nc2cccc(-c3ccc(N4CCC(C)CC4)nn3)c2)s1	-21%	-29%[46.1 µM]	-11%	-19%	x	38
CC(=O)Nc1nc(C)c(-c2csc(Nc3cccc(C(C)=O)c3)n2)s1	-9%	x	x	x	x	-32
COC(=O)c1cn([C@@H]2C[C@@H](C(=O)Nc3cccc(SC)c3)N(C3CCCCCC3)C2)nn1	-12%	x	-4%	-4%	x	x
COC(=O)c1c(NC(=O)/C=C/C(=O)O)sc(C)c1-c1ccc(C)c(C)c1	u	-21%	-20%	-26%	u	-35
SMILES	FMDV antiviral	LASV entry inh	Vaccinia Venus	VACV mCherry inh	MARV entry inh	HCMV antiviral
COc1ccc(NC(=S)NC2CCCCC2)cn1	68%	-12%	0%	-3%	1%[46.1 µM]	-87*
COc1cc(/C=N/NC(=O)C(Cc2c[nH]c3ccccc23)NC(=O)OCc2ccccc2)cc([N+](=O)[O-])c1O (stereo not given)	9%	6.3µM*	-16%	0%	-1%	-3
Cc1ccc(S(=O)(=O)c2nnn3c2nc(N2CCN(c4ccccc4F)CC2)c2ccccc23)cc1C	14%	19%[46.1 µM]	-6%	-16%	x	0
CCn1c(=O)c(C(=O)CN2CCCc3ccccc32)c(N)n(Cc2ccccc2)c1=O	39%	u	x	x	u	-88*
Cc1ccc(-n2ncc(C(=O)Nc3ccc4c(c3)OCCO4)c2C2CCN(C(=O)OC(C)(C)C)CC2)cc1C	0%	u	-14%	-6%	x	+
O=C(Nc1ccc(S(=O)(=O)C(F)F)cc1)c1ccc2c(=O)n3c(nc2c1)CCC3	u	-7%	-13%	-8%	-1%	-32
FCCCOc1ccc(-c2nccc(-c3ccccn3)n2)cc1	51%	x	x	x	x	142
CC(C)(C)c1ccc(C(=O)Nc2cccc3c(=O)[nH][nH]c(=O)c23)cc1	4.5µM*	7.1µM*	-14%	-22%	u	-69*
CC1Sc2ccc(S(=O)(=O)N3CCC(C(=O)Nc4ccc(Cl)cc4)CC3)cc2NC1=O (stereo not given)	14µM*	x	x	x	x	-71*
CCc1ccc(-c2nc(CN3CCC(C(=O)N4CCN(c5ccccn5)CC4)CC3)c(C)o2)cc1	25µM*	u	x	x	u	-16
CN(Cc1cccs1)[C@@H]1CC[C@@]23CCCN2C(=O)CCC[C@H]3[C@H]1Cc1ccccc1	x	x	x	x	x	-22
Cc1nc2cnc(Nc3ccccc3)nc2n(CCc2ccccc2)c1=O	-6%	x	x	x	x	x
C[C@@](N)(C(=O)O)[C@@H]1C[C@@H]1C(=O)O	40µM*	x	-3%	i	x	x
O=C(O)CCCCCN1C(=O)/C(=C/c2cn(-c3ccccc3)nc2-c2cccs2)SC1=S	-26%	-22%[46.1 µM]	0%	-28%	-29%[46.1 µM]	-19
CN(C)CCCN(C(=O)c1ccc2c(c1)CCCC2)c1nc2cc3c(cc2s1)OCO3	-21%	u	u	u	11µM*	u
Cc1ccc(S(=O)(=O)N2CCN(c3ncnc4scc(-c5ccc(F)cc5)c34)CC2)cc1	u	-23%	-6%	u	u	-12
CCCCN(CC)CCCNC(=O)c1cc2c(=O)[nH]c3ccccc3c2s1	-16%	-18%	-10%	-9%	7.1µM*	u
COc1ccc(Cc2nc3ccc(C(=O)N(C)Cc4nccs4)cc3o2)cc1OC	0%	x	x	x	x	-65*
CCc1nc2ccc(C(=O)N3CCN(C)CC3)cn2c1N(CCC(C)C)CCN(C)C	-11%	x	3%	40%	x	-72*
Cc1ccc(C(=O)N2CCN(c3ccc(NC(=O)c4ccc5c(c4)OCCO5)cc3)CC2)cc1	14µM*	u	-8%	-23%	u	52
CN1C=CC(=C2C(=O)c3ccccc3C2=O)C=C1	x	x	x	x	1%	x
Cc1ccccc1NC(=O)C(=Cc1ccc(C(=O)O)cc1)C(=O)Nc1ccccc1C	5.6µM*	u	u	u	u	-99*
CCc1ccc2oc(-c3cc(N)ccc3O)nc2c1	25µM*	u	-12%	x	u	146
